# Results: PubChem BioAssay AID485344 (National Center for Advancing Translational Sciences (NCATS), 2010)
# Hit rate of the full screen: of about 340,000 compounds, about 6,900 (2%) were called active. Cut-off read from the data, not from the text of the source: active = inhibition above about 30%; inactive = below that, where a call was filed. Only a selection was taken, and actives are over-represented in it overall.
# Target: D(2) dopamine receptor (Homo sapiens) (UniProt P14416)
# Assay: HTS Assay for Allosteric Antagonists of the Human D2 Dopamine Receptor: Primary Screen for Antagonists; note: 0% is about no effect
# Settings: HEK293 TREx D2 cells, calcium flux, dopamine EC80; at 10 µM; hits give high values
# In short: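 Tetracycline-induced HEK293 TREx cells expressing D2 receptor forced-coupled to calcium signalling, loaded with no-wash calcium dye. Compounds added and calcium flux read 180 s, then dopamine added at EC80 and read a further 180 s.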
# Sequence of D(2) dopamine receptor (Homo sapiens) (P14416 whole entry, looked up): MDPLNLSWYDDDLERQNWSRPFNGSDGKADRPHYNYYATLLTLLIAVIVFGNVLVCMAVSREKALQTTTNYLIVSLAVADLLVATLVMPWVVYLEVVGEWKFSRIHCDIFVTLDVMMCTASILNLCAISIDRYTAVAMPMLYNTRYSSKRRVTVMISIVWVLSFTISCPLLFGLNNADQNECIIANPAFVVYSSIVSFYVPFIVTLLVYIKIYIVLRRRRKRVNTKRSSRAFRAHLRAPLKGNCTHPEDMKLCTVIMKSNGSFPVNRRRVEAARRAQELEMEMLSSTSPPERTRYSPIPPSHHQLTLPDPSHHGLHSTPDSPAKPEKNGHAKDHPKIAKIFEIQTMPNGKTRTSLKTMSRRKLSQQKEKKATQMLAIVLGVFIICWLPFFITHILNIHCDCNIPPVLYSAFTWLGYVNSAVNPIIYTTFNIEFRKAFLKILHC
row,Structure (SMILES),inhibition
1,CC(=O)Nc1ccc(SC[C@H](Cc2ccccc2)N2CC[C@@H](C)CCC2=O)cc1,6.05% (inactive)
2,COc1ccc(C(=O)NCc2ccc(Cl)cc2)cc1S(=O)(=O)N1CCCC1,-28.1% (inactive)
3,Cc1ccc(S(=O)(=O)Oc2ccc(/C=N/NC(=O)c3ccncc3)cc2)cc1,-6.29% (inactive)
4,N/C(=N\OC(=O)c1ccc2c(c1)OCO2)c1ccc(Br)cc1,46.1% (active)
5,O=S(=O)(NCCS(=O)(=O)N1CCN(c2ccccc2)CC1)c1ccc(F)cc1,-7.02% (inactive)
6,CCOC(=O)Cc1csc(SCC(=O)Nc2ccc(C)cc2F)n1,0.767% (inactive)
7,Cc1ccc(S(=O)(=O)N(C)C)cc1NC(=O)CN1c2cccc3cccc(c23)S1(=O)=O,37% (active)
8,O=C(OCc1cc(=O)n2ccsc2n1)C1(c2ccc(Cl)cc2)CC1,29.3% (inactive)
9,NS(=O)(=O)c1ccc(CCNC(=O)COC(=O)COc2cccc(C(F)(F)F)c2)cc1,-7.34% (inactive)
10,CC(=O)c1cc(C#N)c(SCC(=O)C(C)(C)C)nc1C,-15% (inactive)
11,CCn1c(SCC(=O)NCC2CCCO2)nc2ccccc21 (stereo not drawn),-20.8% (inactive)
12,CCOC(=O)C1=C(c2ccccc2)O/C(=C(/C(=O)OC)C(F)(F)F)S1,39% (active)
13,O=C(NC1CCN(Cc2ccccc2)CC1)c1cc(Br)c(Br)[nH]1,78.3% (active)
14,COc1cccc(CC2(CO)CCCN(Cc3nc(-c4cccs4)oc3C)C2)c1 (stereo not drawn),-28.2% (inactive)
15,CC(C)C(NC(=O)c1c(F)cccc1F)C(=O)NCc1ccncc1 (stereo not drawn),-6.22% (inactive)
16,CC(=O)Nc1ccc(SCC(=O)Nc2ccccc2Oc2ccccc2)cc1,-7.41% (inactive)
17,CCOc1ncccc1C(=O)OCC(=O)c1c[nH]c2ccccc12,12.3% (inactive)
18,O=C1C=C(c2cccc(Br)c2)C[C@@H](c2ccc(F)cc2)C1,-5.1% (inactive)
19,O=C(Cc1ccc(F)cc1)N/N=C/c1ccc2c(c1)OCO2,-1.11% (inactive)
20,CCN(CC(=O)Nc1ccc(NC(C)=O)cc1)C(=O)CSC(=S)N1CCCC1,12.7% (inactive)
21,CCOC(=O)c1cc2sccc2n1Cc1ccc(C#N)cc1,31.1% (active)
22,COc1cc(OC)cc(-c2c(-c3ccc(F)cc3)c3cc(-c4ccc5cc[nH]c5c4)ccc3n2C)c1,3.65% (inactive)
23,O=C(Cc1ccc(S(=O)(=O)N2CCOCC2)s1)N1CCN(c2ccc(C(F)(F)F)cc2[N+](=O)[O-])CC1,-7.45% (inactive)
24,CC(C)c1csc(CN2CCC(CO)(Cc3ccccc3)CC2)n1,0.256% (inactive)

row,Structure (SMILES),inhibition
1,O=C(COC(=O)c1ccc2ncsc2c1)Nc1ccc(Cl)cc1,18.7% (inactive)
2,Cc1c(C(C)CCCO)oc(=O)c2c1Oc1c(C)c(C(C)C[C@@H](C)O)oc(=O)c1C2 (stereo partly drawn),17% (inactive)
3,CC(=O)N(C)c1ccc(NC(=O)Nc2cccc3ccccc23)cc1,11.1% (inactive)
4,O=C(CNS(=O)(=O)c1ccc2ccccc2c1)Nc1ccc(F)c(F)c1F,6.19% (inactive)
5,CN(C(=O)CSc1nnc(C2CC2)n1C)C1CCCc2ccccc21 (stereo not drawn),-0.606% (inactive)
6,COc1ccc(C)cc1S(=O)(=O)Nc1cc2c3c(c1)CCC(=O)N3CCC2,6.3% (inactive)
7,CC(C)(C)n1ncc2c(=O)n(Cc3c(Cl)cccc3Br)cnc21,-6.49% (inactive)
8,Cn1c(SCC(=O)Nc2ccc(Br)cc2F)nnc1-c1ccco1,31% (active)
9,CCN(CC)CCC(c1ccc2c(c1)OCO2)c1c(OC)cc(OC)c2c(-c3ccccc3)cc(=O)oc12 (stereo not drawn),13.4% (inactive)
10,O=C(CCCCCn1c(=O)[nH]c2ccccc2c1=O)NCCc1c[nH]c2ccccc12,39.1% (active)
11,c1nc(COc2nsnc2N2CCOCC2)cs1,36.2% (active)
12,CC(C)CCN1CCN(Cc2cn[nH]c2C2CCCCC2)CC1CCO (stereo not drawn),56.2% (active)
13,Cc1cc(C)cc(-c2nnc(SCC(=O)NC3CC3)o2)c1,5.88% (inactive)
14,CCN(CC)S(=O)(=O)c1ccc(CNC(=O)CN2C(=O)NC3(CCc4ccccc43)C2=O)cc1 (stereo not drawn),-6.28% (inactive)
15,O=C(Oc1ccc(Br)cc1)c1cccnc1,38.5% (active)
16,CCc1noc(C)c1C(=O)N1CCN(S(=O)(=O)c2cccc(C(F)(F)F)c2)CC1,-22.3% (inactive)
17,N=C1C(c2nc3ccccc3s2)=C(O)CN1NC(=O)c1ccc([N+](=O)[O-])cc1,42.3% (active)
18,CC(CCc1ccccc1)NCC(O)c1cccc([N+](=O)[O-])c1 (stereo not drawn),58.8% (active)
19,Cn1c(=O)c2ccccc2n(CC(=O)Nc2ccc3c(c2)OCCO3)c1=O,0.133% (inactive)
20,COC(=O)Cc1ccc(OCC(=O)NC2CCCC2)cc1,0.938% (inactive)
21,O=[N+]([O-])c1ccccc1Nc1ccc(O)cc1,48.5% (active)
22,O=C(NNC(=O)c1cc(-c2ccccc2Cl)nc2ccccc12)c1csc(N2CCOCC2)n1,4.74% (inactive)
23,COc1ccc(C(=O)OCC(=O)c2cc(C)n(CC3CCCO3)c2C)cc1[N+](=O)[O-] (stereo not drawn),-5.34% (inactive)
24,Cc1cccc(C)c1OCC(O)CN1CCCCC1 (stereo not drawn),13.3% (inactive)

row,Structure (SMILES),inhibition
1,CCOc1ccc(C(C(=O)NC2CCCC2)N(C(=O)c2snc(C(N)=O)c2N)C2CCCC2)cc1 (stereo not drawn),-2.16% (inactive)
2,CCN(C(=O)CSc1nc(N)cc(=O)[nH]1)C1CCS(=O)(=O)C1 (stereo not drawn),10.5% (inactive)
3,Cc1cccc(N2CCN(C(=O)c3cccc(N4C(=O)C5C6C=CC(C6)C5C4=O)c3)CC2)c1C (stereo not drawn),-3.04% (inactive)
4,Cc1cc(NC(=O)Nc2ccccc2)n(-c2ccccc2)n1,31.4% (active)
5,O=S(=O)(NCCCCCCNS(=O)(=O)c1c(F)cccc1F)c1ccc2c(c1)OCCO2,-4.68% (inactive)
6,CCc1ccc(-c2nn(-c3ccccc3C)cc2C(=O)N2CCN(C3CCS(=O)(=O)C3)CC2)cc1 (stereo not drawn),3.49% (inactive)
7,OCC1(CCc2ccccc2)CCN(Cc2ccc3nsnc3c2)CC1,36.1% (active)
8,O=S(=O)(NCCc1ccccn1)c1cc(Cl)cc(Cl)c1O,0.268% (inactive)
9,CC(=O)c1cnc(-c2ccccc2)s1,-11.4% (inactive)
10,OCCC1CN(Cc2cccc(O)c2)CCN1CCc1ccccc1 (stereo not drawn),54.8% (active)
11,COC(=O)C1CCN(C(=O)NC2CC(=O)N(c3ccc4c(c3)OCCO4)C2)CC1 (stereo not drawn),10.2% (inactive)
12,CC(C)c1ccc(NC(=O)Cn2ncc3ccccc32)cc1,32.4% (active)
13,COc1ccc(CNC(=O)Cc2ccc(-c3ccccc3)cc2)cc1OC,20.3% (inactive)
14,C/C(=N\N(C)C)c1ccc(OCCOc2ccc([N+](=O)[O-])cc2)cc1,33.5% (active)
15,Cn1nc(C(=O)OCC(=O)N(Cc2ccccc2)C(C)(C)C)c2ccccc2c1=O,-16.5% (inactive)
16,O=C(CSc1nc(C2CC2)nc2ccccc12)Nc1cccc(O)c1,6.46% (inactive)
17,Cc1ccc(-c2nn(-c3ccccc3)cc2C(=O)NCCCN2CCCC2=O)cc1,-11.6% (inactive)
18,O=S(=O)(Nc1ccc2nc(N3CCOCC3)sc2c1)c1ccccc1,-2.59% (inactive)
19,C#CCOCCOCCOCCNc1nc(N2CCN(C(=O)[C@H](CCCCN)n3cc(CCC(=O)O)nn3)CC2)nc(N2CCN(C(=O)[C@H](CCCCN)n3cc(CC(C)O)nn3)CC2)n1 (stereo partly drawn),-5% (inactive)
20,COc1ccccc1C(=O)Nc1ccc(OCC(=O)N2CCCCC2)cc1,-21.7% (inactive)
21,CCOC(=O)C1(CCOC)CCN(Cc2ccc(C(=O)OC)cc2)CC1,5.1% (inactive)
22,CS(=O)(=O)c1ccc2nc(NC(=O)C3C4C=CC(C4)C3C(=O)O)sc2c1 (stereo not drawn),-4.77% (inactive)
23,Cc1cccc(NS(=O)(=O)c2ccc(C)c(C(=O)NCC(c3ccccc3)N(C)C)c2)c1 (stereo not drawn),-4.69% (inactive)
24,CC(NC(=O)c1ccccc1SCC(=O)N1CCCC1)c1ccccc1 (stereo not drawn),5.13% (inactive)

row,Structure (SMILES),inhibition
1,Cn1c(=O)[nH]c(=O)c2c1nc(CN(Cc1ccccc1)Cc1ccccc1)n2CCN1CCOCC1,10.3% (inactive)
2,O=C(c1ccco1)N1CCN(C(=S)Nc2cc(F)cc(F)c2)CC1,-1.02% (inactive)
3,N#Cc1ccc(C2=CC(=O)C[C@H](c3ccc(Cl)cc3)C2)cc1,-1.65% (inactive)
4,O=C(NC(=S)N1CCN(Cc2ccccc2)CC1)c1ccccc1,31.2% (active)
5,COc1cc(F)c(C2=CC(=O)CC(C)(C)C2)cc1F,-9.82% (inactive)
6,COc1ccccc1N1CCN(C(=O)c2ccc(Cl)c(S(=O)(=O)N3CCCC3)c2)CC1,-0.604% (inactive)
7,CCOC(=O)C1=C(c2ccc(OC)cc2)C(=O)c2ccccc2C1=O,-4.28% (inactive)
8,CCCCN(C(=O)c1nn(C)c(=O)c2ccccc12)c1c(N)n(CCC)c(=O)[nH]c1=O,-7.93% (inactive)
9,Nc1c(C(=O)OCC(=O)Nc2ccc(OC(F)F)cc2)[nH]c(=O)[nH]c1=O,0.0124% (inactive)
10,Cc1ccc(F)cc1NC(=O)CSCc1c(C)noc1C,13.7% (inactive)
11,COc1cccc(OCC(O)CN2CCN(CCO)CC2)c1 (stereo not drawn),-3.18% (inactive)
12,Cc1cc(C)cc(OCC(=O)Nc2ccc(N3CCOCC3)cc2N2CCOCC2)c1,-19.7% (inactive)
13,CC(C)c1ccc(C(=O)NCCCc2ccccc2)cc1,-23.5% (inactive)
14,O=C(O)c1ccccc1C(=O)Nc1ccccc1[N+](=O)[O-],7.04% (inactive)
15,CCN1CCN(C(=O)c2ccccc2N(C)S(=O)(=O)c2ccc(C)cc2)CC1,40.9% (active)
16,CCOC(=O)c1cc(C)nc(S(C)(=O)=O)c1C#N,5.94% (inactive)
17,Cc1ccc(S(=O)(=O)CCC(=O)Nc2nnc(CC(C)C)s2)cc1,-13.3% (inactive)
18,O=C(Cc1ccc(-n2c(=O)[nH]c3ccccc3c2=O)cc1)N1CCN(c2cccc(Cl)c2)CC1,11.5% (inactive)
19,CCOc1ccccc1N1CCN(C(=O)COc2ccc3c(C)cc(=O)oc3c2)CC1,20.8% (inactive)
20,CCN(CC(=O)Nc1cc(Cl)ccc1C)C(=O)Cn1c(=O)cnc2ccccc21,17.9% (inactive)
21,Fc1ccc(NC(=S)N2CCc3[nH]c4ccccc4c3C2)cc1,-0.813% (inactive)
